Shown are actives, neighbours in structure and some others; about 3.1% of the full set was active somewhere.
IDH1 R132H inh: human IDH1 R132H inhibition; O75874; IDH1-R132H enzyme, NADPH consumption, diaphorase/resazurin fluorescence; Potency, µM (titrated, usually from 76.6 µM), actives largely listed as inhibitors; 390,000 compounds, 0.093% hits; further: nearly all actives have a fitted effect of over 65% in size
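IDH1-R132H (0.5 ug/mL) preincubated 30 min with compound, then NADPH (0.016 mM) and alpha-KG (2 mM) added; 80 min at RT, pH 7.5. Remaining NADPH coupled via diaphorase/resazurin to fluorescence (540/590 nm); concentration-response curves normalized to no-enzyme control.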
TrxR1 inh: blocks rat thioredoxin reductase 1; O89049; recombinant rTrxR1, NADPH fluorescence consumption, selenite substrate; Potency, µM (titrated, usually from 114 µM), actives largely listed as inhibitors; 390,000 compounds, 1% hits; AID 588453; further: nearly all actives have a fitted effect of over 65% in size
Target sequence (O89049 whole entry, looked up): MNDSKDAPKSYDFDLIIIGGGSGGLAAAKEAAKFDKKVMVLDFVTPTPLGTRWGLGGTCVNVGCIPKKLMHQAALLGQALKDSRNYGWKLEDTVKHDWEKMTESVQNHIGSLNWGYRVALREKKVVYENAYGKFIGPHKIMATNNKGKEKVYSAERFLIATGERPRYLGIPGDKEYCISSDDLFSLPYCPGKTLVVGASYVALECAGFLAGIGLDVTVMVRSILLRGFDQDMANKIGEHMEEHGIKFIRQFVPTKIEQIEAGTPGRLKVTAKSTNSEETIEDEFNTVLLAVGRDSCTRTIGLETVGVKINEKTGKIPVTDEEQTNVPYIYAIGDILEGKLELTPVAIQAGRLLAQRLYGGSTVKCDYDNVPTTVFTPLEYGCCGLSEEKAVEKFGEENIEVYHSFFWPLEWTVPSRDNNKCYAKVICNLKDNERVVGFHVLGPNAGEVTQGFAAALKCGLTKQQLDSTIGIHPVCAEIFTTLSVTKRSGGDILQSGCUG
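Rat TrxR1 (90 nM in the dispensed reagent) was pre-reduced with 400 uM NADPH for 5 min at room temperature, then incubated with compound for 15 min. After 400 uM selenite was added, NADPH fluorescence (Ex 340/Em 450 nm) was followed for 8 min.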
TrxR1 substrate: is turned over as a substrate by rat TrxR1. O89049. purified TrxR1 substrate turnover, NADPH consumption readout. Potency, µM (doses to about 114 µM). 390,000 compounds, 0.01% hits; further: nearly all actives have a fitted effect of over 50% in size
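Rat TrxR1, dispensed at 90 nM, was prereduced with 400 uM NADPH (final) for 5 min at ~22 deg C, then incubated with compound 15 min before 400 uM selenite. A first-read NADPH fluorescence drop versus no-compound background flagged substrates.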
A549 tox-1: counter-screen for Nrf2 inhibitors: cytotoxicity in A549 cells. A549 ARE-Fluc cells, CellTiter-Fluor viability, 18-24 h. Potency, µM (highest dose often 46 µM), usual class: inhibitors. 390,000 compounds, 0.16% hits. AID 504648
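A549 ARE-Fluc cells in 5% FBS OPTI-MEM, 5000 cells/well, rested 2 h then exposed to compounds in concentration-response for 18-24 h at 37 °C. Viability by CellTiter-Fluor fluorescence (Ex 405/Em 525) after 30 min; luciferase luminescence (BugLite, 15 min, RT) read afterwards.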
Mito fusion act: mitochondrial division inhibition or fusion activation; AID 485298; Potency, µM (series often up to 46.1 µM), most hits filed as activators; S. cerevisiae fusion-defective mutant growth rescue, CellTiterGlo 48 h; 320,000 compounds, 0.23% hits; further: nearly all actives have a fitted effect of over 45% in size
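Yeast fusion mutant, YPEG (non-fermentable carbon), compound, 48 h at 37C non-permissive; CellTiterGlo added, 10 min RT, luminescence read. Rescued growth = division inhibition.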
Nrf2 inh: inhibitors of Nrf2 signaling; A549 ARE-Fluc reporter, luciferase luminescence, 18-24 h; Potency, µM (series often up to 46 µM), hits mostly inhibitors; 360,000 compounds, 2.1% hits; further: nearly all actives have a fitted effect of over 60% in size
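A549 ARE_Fluc cells, 5000/well, 5% FBS OPTI-MEM; compounds in dose-response, 18-24 h at 37 °C/5% CO2; CellTiter-Fluor viability read (Ex 405/Em 525), then BugLite luciferase luminescence = Nrf2 activity.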
FLuc enzyme inh: firefly luciferase inhibition, Nrf2 hit validation; purified firefly luciferase, luminescence inhibition; 1,400 compounds, 4% hits; shares compounds with Nrf2 inh; Potency, µM (top dose mostly 57.5 µM), usual class: inhibitors; further: nearly all actives have a fitted effect of over 65% in size
A549 tox-2: A549 cytotoxicity, Nrf2 inhibitor counterscreen; A549 ARE-Fluc cells, cytotoxicity counterscreen; 1,400 compounds, 2% hits; shares compounds with Nrf2 inh; Potency, µM (series often up to 46.1 µM), actives largely listed as inhibitors;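 further: cells exposed to compounds for 18 to 24 hours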
ARE-Fluc inh: Nrf2 inhibition confirmed, A549 ARE-luciferase; 1,400 compounds, 74% hits; A549 ARE-firefly luciferase reporter, luminescence; shares compounds with Nrf2 inh; Potency, µM (series often up to 46.1 µM), actives largely listed as inhibitors; AID 720524; further: nearly all actives have a fitted effect of over 65% in size
Of the large screens only hits and unclear results are named; the others gave an inactive call (follow-up assays come after a bar, where shown). The call rests on the fitted dose curve; in most records, active means well fitted curve in the direction sought with a large enough effect; inconclusive means small, poorly fitted or top-dose-only effect, or another doubt; inactive means no such curve, though single readings can be large; an effect the other way counts as inactive or inconclusive.

CCCCCCCCCCCCCCCC(=O)Nc1ccn(C2OC(CO)C(O)C2O)c(=O)n1 (stereo unspecified)	Nrf2 inh inconclusive (no result: Mito fusion act) | FLuc enzyme inh inactive | A549 tox-2 inactive | ARE-Fluc inh 0.82µM
Cc1cc(SCC(=O)c2cccs2)n2nc(C)c(-c3ccc(Cl)cc3)c2n1	none
CC[C@]12c3[nH]c4ccc(Cl)cc4c3CCN1C(=O)[C@@H](CC(=O)NC/C=C(\C)CCC=C(C)C)C[C@@H]2C(=O)N1CCN(C(=O)c2ccco2)CC1	IDH1 R132H inh inconclusive, A549 tox-1 inconclusive, Nrf2 inh 6.51µM (no result: Mito fusion act) | FLuc enzyme inh inactive | A549 tox-2 inconclusive | ARE-Fluc inh 16.4µM
Cc1cc(C)c(S(=O)(=O)Nc2cccc3cccnc23)c(C)c1	Nrf2 inh 2.91µM (no result: IDH1 R132H inh, Mito fusion act) | FLuc enzyme inh inactive | A549 tox-2 inactive | ARE-Fluc inh 16.4µM
Cc1ccccc1C(=O)N1CCN(c2ccc(NC(=O)c3ccc4c(c3)OCO4)cc2)CC1	Nrf2 inh 9.2µM | FLuc enzyme inh inactive | A549 tox-2 inactive | ARE-Fluc inh 7.31µM
Cc1ccc(S(=O)(=O)NC(=O)COc2cc(C)ccc2C(C)C)cc1	none
c1cc2cc(-c3c(-c4ccc5c(c4)OCO5)noc3-c3ccsc3)ccc2[nH]1	none
Cc1nc2ccccn2c1C(=O)NC1CCCc2ccccc21 (stereo unspecified)	Nrf2 inh 1.64µM | FLuc enzyme inh inactive | A549 tox-2 inactive | ARE-Fluc inh 4.61µM
N#C/C(=C/c1ccc(-c2ccc(S(N)(=O)=O)cc2)o1)C(=O)Nc1ccccc1	none
CC(=O)N(C)C1=C(N2CCOCC2)C(=O)c2ccccc2C1=O	A549 tox-1 8.2µM, Nrf2 inh 0.46µM | FLuc enzyme inh inactive | A549 tox-2 16µM | ARE-Fluc inh 5.8µM
CC(C)c1ccccc1-n1c(SCC(=O)N2CCc3ccccc3C2)nc2ccccc2c1=O	Nrf2 inh 8.2µM | FLuc enzyme inh inactive | A549 tox-2 inconclusive | ARE-Fluc inh 16.4µM
c1ccc(-c2nc(-c3cnc4ccccc4n3)cs2)cc1	none (no result: IDH1 R132H inh, A549 tox-1, Mito fusion act, Nrf2 inh)
Cc1ccc2c(c1)C=CC(C#N)N2C(=O)c1ccccc1 (stereo unspecified)	A549 tox-1 inconclusive
COc1ccc(/C=N\NC(=O)c2ccccc2Br)cc1COc1c(F)c(F)cc(F)c1F	A549 tox-1 inconclusive, Nrf2 inh 5.2µM | FLuc enzyme inh inactive | A549 tox-2 inactive | ARE-Fluc inh inconclusive
CCOC(=O)N1CCC(NC(=O)CSCc2nc(-c3ccc(OCC)cc3)oc2C)CC1	none
Cc1ccc(-c2csc(NC(=S)NC(=O)/C=C/c3ccco3)n2)cc1	TrxR1 inh inconclusive, A549 tox-1 inconclusive (no result: Nrf2 inh)
N#Cc1c(NC(=O)CSc2ncn[nH]2)sc2c1CCCCC2	Nrf2 inh 0.37µM | FLuc enzyme inh 9.5µM | A549 tox-2 inactive | ARE-Fluc inh 1.6µM
Cc1ccc(S(=O)(=O)CC(=O)c2ccc([N+](=O)[O-])cc2)cc1	TrxR1 inh inconclusive
COc1cc(NS(=O)(=O)c2ccc(-c3cc(C)no3)cc2)cc(OC)c1	Nrf2 inh 6.5µM (no result: Mito fusion act) | FLuc enzyme inh inactive | A549 tox-2 inactive | ARE-Fluc inh 16µM
Cc1ccc(-n2c(CCC(=O)O)ccc2-c2cccs2)cc1	TrxR1 inh inconclusive
CC1(C)Cc2c(cnn2-c2ccc(F)cc2)C(NC(=O)c2ccco2)C1 (stereo unspecified)	none

Screening data from PubChem BioAssay.
